# Results from ChEMBL document CHEMBL2218924, “A broad activity screen in support of a chemogenomic map for kinase signalling research and drug discovery” (Biochem J, 2013).
# Assays:
# [1] = molecular target: T1, Serine/threonine-protein kinase TBK1 (Homo sapiens) (UniProt Q9UHD2); settings: at 10 µM
# T1 sequence (whole entry): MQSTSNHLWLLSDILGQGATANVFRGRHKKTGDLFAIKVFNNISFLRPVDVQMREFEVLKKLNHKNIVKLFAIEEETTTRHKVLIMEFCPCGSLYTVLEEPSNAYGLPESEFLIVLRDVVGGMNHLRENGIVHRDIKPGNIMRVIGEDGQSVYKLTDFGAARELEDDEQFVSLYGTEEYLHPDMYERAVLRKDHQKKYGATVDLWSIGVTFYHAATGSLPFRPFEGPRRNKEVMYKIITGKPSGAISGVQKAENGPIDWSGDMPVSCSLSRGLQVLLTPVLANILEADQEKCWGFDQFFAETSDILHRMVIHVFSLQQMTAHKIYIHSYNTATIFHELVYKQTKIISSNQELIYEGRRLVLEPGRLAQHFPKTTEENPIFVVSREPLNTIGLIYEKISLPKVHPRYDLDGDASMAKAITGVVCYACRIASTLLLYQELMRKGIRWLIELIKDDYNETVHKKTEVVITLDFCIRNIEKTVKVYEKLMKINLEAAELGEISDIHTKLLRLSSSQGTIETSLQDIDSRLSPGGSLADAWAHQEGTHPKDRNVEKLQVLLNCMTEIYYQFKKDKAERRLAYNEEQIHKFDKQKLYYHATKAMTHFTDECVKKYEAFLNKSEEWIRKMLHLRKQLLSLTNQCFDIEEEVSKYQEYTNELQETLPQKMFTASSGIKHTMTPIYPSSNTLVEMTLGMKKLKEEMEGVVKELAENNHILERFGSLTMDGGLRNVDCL
# [2] = molecular target: T2, TGF-beta receptor type-1 (Homo sapiens) (UniProt P36897); settings: at 1 µM
# T2 sequence (whole entry): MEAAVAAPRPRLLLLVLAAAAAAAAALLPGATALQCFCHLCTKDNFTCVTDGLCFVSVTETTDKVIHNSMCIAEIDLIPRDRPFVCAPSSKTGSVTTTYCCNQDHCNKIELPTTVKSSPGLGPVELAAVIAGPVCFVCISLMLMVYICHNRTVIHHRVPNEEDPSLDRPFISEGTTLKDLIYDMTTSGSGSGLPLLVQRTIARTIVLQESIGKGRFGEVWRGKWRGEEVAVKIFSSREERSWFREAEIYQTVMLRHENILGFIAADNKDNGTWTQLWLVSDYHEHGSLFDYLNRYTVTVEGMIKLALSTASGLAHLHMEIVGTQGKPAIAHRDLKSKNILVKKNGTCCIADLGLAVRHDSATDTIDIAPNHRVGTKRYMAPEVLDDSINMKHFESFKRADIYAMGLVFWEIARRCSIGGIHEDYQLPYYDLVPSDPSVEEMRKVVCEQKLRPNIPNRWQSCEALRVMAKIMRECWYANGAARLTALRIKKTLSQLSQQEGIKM
# [3] = molecular target: T2, TGF-beta receptor type-1 (Homo sapiens); settings: at 10 µM
# [4] = molecular target: Insulin-like growth factor 1 receptor (Homo sapiens) (UniProt P08069); settings: at 1 µM
# [5] = molecular target: Insulin-like growth factor 1 receptor (Homo sapiens) (UniProt P08069); settings: at 10 µM
# [6] = molecular target: T3, Inhibitor of nuclear factor kappa-B kinase subunit alpha (Homo sapiens) (UniProt O15111); settings: at 1 µM
# T3 sequence (whole entry): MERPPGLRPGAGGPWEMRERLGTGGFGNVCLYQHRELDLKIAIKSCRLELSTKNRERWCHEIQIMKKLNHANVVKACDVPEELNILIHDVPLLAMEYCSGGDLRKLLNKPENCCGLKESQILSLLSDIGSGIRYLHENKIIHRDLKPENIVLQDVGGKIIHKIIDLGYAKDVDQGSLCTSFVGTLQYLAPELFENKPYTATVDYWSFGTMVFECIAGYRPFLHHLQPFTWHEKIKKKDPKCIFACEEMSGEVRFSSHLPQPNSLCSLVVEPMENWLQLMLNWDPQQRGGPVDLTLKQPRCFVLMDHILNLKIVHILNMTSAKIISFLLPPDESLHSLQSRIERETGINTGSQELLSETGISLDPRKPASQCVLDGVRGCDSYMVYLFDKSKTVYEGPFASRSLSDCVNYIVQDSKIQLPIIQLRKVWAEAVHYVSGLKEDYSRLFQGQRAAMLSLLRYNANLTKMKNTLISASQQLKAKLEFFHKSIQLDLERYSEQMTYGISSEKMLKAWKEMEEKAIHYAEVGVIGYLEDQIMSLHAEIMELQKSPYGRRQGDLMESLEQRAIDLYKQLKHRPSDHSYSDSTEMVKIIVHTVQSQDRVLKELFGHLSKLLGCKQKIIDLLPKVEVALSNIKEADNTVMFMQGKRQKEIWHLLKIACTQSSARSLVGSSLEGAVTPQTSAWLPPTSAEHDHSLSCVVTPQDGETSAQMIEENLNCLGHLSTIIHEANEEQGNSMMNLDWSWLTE
# [7] = molecular target: T3, Inhibitor of nuclear factor kappa-B kinase subunit alpha (Homo sapiens); settings: at 10 µM
# [8] = molecular target: T4, Inhibitor of nuclear factor kappa-B kinase subunit beta (Homo sapiens) (UniProt O14920); settings: at 1 µM
# T4 sequence (whole entry): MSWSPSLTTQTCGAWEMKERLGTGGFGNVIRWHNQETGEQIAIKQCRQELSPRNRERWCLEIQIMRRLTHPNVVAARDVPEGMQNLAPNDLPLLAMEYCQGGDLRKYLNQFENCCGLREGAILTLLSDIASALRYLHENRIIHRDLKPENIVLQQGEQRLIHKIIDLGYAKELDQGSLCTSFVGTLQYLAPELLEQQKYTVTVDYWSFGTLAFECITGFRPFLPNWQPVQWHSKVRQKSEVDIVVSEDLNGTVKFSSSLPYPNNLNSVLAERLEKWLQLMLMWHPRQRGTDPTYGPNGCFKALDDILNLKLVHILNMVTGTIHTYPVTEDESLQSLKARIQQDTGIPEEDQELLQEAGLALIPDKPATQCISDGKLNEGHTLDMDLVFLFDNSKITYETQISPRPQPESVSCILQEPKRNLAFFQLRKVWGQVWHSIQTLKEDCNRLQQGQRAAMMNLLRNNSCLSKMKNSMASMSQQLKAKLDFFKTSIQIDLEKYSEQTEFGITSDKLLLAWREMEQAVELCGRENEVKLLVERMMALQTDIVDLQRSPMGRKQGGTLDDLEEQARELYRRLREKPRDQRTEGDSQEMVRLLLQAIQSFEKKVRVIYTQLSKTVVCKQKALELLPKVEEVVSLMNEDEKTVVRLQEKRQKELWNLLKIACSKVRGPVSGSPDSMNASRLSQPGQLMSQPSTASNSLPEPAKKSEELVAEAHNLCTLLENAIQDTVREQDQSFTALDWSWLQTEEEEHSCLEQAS
# [9] = molecular target: T4, Inhibitor of nuclear factor kappa-B kinase subunit beta (Homo sapiens); settings: at 10 µM
# [10] = molecular target: Insulin receptor (Homo sapiens) (UniProt P06213); settings: at 1 µM
# Chain of Insulin receptor (Homo sapiens) (P06213 28-758 limits assumed): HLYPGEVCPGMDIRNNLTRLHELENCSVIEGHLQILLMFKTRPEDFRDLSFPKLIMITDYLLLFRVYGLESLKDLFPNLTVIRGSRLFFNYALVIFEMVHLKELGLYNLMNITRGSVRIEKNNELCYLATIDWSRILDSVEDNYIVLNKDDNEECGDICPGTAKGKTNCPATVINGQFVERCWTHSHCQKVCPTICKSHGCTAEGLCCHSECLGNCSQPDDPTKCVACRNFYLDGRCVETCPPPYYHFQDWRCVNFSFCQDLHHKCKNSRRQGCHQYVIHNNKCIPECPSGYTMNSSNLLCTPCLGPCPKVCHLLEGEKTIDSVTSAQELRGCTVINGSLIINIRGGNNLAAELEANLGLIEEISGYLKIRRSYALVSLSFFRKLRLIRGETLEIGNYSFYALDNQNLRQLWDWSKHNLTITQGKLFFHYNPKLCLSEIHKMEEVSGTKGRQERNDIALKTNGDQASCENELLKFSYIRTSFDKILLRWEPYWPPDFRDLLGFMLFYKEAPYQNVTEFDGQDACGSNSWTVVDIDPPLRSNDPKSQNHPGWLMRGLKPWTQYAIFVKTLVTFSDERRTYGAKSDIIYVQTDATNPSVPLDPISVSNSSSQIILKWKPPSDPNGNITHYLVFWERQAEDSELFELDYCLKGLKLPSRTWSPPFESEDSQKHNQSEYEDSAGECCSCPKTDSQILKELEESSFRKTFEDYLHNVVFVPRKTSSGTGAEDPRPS
# Chain of Insulin receptor (Homo sapiens) (P06213 763-1382 limits assumed): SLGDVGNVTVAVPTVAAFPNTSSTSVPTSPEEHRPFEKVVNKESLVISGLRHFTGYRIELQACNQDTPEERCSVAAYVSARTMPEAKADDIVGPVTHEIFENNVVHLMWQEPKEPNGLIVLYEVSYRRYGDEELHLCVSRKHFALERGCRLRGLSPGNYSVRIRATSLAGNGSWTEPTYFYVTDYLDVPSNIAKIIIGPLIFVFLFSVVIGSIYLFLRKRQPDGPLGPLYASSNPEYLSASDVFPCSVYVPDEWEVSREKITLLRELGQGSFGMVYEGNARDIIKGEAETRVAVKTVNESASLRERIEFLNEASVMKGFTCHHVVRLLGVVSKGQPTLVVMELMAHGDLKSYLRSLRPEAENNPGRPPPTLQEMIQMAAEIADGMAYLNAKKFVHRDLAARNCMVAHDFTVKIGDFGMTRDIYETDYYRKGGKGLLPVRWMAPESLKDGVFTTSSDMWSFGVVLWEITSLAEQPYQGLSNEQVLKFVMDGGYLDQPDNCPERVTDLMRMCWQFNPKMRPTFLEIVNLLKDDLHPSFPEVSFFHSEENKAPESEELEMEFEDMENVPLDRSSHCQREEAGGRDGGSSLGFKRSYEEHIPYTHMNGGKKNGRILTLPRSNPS
# Chain of Insulin-like growth factor 1 receptor (Homo sapiens) (P08069 31-736 limits assumed): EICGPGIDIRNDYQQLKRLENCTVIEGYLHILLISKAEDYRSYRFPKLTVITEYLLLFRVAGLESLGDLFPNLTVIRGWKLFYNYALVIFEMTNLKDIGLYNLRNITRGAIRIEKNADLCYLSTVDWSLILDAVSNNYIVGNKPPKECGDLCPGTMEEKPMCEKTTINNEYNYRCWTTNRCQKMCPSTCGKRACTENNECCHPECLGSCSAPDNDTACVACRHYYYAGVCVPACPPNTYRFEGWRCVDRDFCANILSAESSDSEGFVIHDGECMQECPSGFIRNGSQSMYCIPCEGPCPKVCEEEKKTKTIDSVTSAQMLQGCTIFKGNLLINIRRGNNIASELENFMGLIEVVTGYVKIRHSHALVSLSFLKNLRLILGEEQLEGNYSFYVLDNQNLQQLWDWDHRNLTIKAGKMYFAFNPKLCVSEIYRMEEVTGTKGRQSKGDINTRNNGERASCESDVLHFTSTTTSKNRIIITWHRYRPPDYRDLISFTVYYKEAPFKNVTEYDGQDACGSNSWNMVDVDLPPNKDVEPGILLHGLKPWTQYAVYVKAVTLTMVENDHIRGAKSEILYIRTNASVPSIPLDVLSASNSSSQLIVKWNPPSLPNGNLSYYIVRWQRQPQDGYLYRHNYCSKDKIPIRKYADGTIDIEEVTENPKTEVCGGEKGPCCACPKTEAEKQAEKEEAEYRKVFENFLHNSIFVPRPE
# Chain of Insulin-like growth factor 1 receptor (Homo sapiens) (P08069 741-1367 limits assumed): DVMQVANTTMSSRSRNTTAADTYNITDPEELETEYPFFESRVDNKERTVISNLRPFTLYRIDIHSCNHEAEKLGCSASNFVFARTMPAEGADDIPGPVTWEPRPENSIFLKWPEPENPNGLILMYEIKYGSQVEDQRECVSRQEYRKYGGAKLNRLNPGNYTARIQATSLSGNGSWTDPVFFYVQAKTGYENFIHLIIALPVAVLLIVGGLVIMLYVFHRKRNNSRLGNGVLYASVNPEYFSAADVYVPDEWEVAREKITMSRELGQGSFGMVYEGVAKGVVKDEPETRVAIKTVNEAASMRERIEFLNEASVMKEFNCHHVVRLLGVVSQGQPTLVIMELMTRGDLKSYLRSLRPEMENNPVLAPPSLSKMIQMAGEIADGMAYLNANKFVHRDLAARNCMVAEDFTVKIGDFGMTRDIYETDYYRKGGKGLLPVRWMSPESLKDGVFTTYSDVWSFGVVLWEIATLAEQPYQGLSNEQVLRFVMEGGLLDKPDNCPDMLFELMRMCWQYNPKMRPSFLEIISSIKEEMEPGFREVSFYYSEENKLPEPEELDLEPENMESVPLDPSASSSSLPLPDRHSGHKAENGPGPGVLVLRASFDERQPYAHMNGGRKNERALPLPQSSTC
structure (smiles),measurement,setting,value
CC(=O)O/N=C1\C(=C2\C(=O)Nc3cc(Br)ccc32)Nc2ccccc21,residual activity,[1],14%
same,residual activity,[2],91%
same,residual activity,[3],74%
same,residual activity,[4],102%
same,residual activity,[5],100%
same,residual activity,[6],111%
same,residual activity,[7],108%
same,residual activity,[8],101%
same,residual activity,[9],93%
same,residual activity,[10],118%
